Experimental data from PubChem BioAssay (NCATS).
Inconclusive results are not listed. A call without a number means that no potency is given here. Values without a mark were called inactive. Active and inactive are the calls of the source. Calls follow the shape of the dose curve; as a rule, active = well fitted inhibition curve with a large enough effect; inconclusive = small, poorly fitted or top-dose-only effect; inactive = no such curve, though single readings can be large or run the other way.
Potency is read from the fitted curve at half-maximal effect.

The molecules below were run on Zika virus NS2B-NS3 protease (linked construct) (assay: Primary screen NINDS Rhodamine qHTS for Zika virus inhibitors (AID 1347160; also: nearly all actives have a fitted effect of over 55% in size)). Conditions: purified NS2B-NS3 protease, Rhodamine110 substrate fluorescence; series mostly up to 57.1 µM.
How it was run: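 Enzyme (25 nM, linked NS2B-NS3) was preincubated 15 min with compound in 10 mM Tris-HCl pH 8.0, 0.01% Tween 20. Rhodamine110 substrate (1.5 microM) was then added and fluorescence read at start and after 15 min.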
`C[C@H]1CC[C@@]2(OC1)O[C@H]1CC3[C@@H]4CC[C@@H]5C[C@@H](O[C@@H]6O[C@H](CO)[C@@H](O[C@@H]7O[C@H](CO[C@@H]8OC[C@@H](O)[C@H](O)[C@H]8O)[C@@H](O[C@@H]8O[C@H](CO)[C@H](O)[C@H](O)[C@H]8O)[C@H](O)[C@H]7O)[C@H](O)[C@H]6O)CC[C@]5(C)C4CC[C@]3(C)[C@H]1[C@@H]2C` (stereo not given in full) was tested, and the Potency was “inactive”.
With `CO[C@H]1O[C@@H]2O[C@@]3(C)CCC4[C@H](C)CCC([C@H]1C)[C@]42OO3` (stereo not given in full) the Potency was “inactive”.
`COc1cc(N2CCC(O)CC2)ccc1Nc1nc(Nc2ccccc2S(=O)(=O)C(C)C)c2[nH]cnc2n1` was tested, and the Potency was “inactive”.
With `COc1c(C(O)CC(C)C)ccc2c1C(=O)OCc1cc(C)cc(O)c1O2` (stereo not given) the Potency was “inactive”.
`C=C(C)Cn1c(SCC(=O)c2cccs2)nc2sc3c(c2c1=O)CCCC3` was tested, and the Potency was “inactive”.
With `COc1cc(C(N)=O)nc(-c2ccccn2)c1O` the Potency was “inactive”.
`COC(=O)c1cc(Br)cnc1N1CCC(NC2CCCCC2)C(O)C1` (stereo not given) was tested, and the Potency was “inactive”.
In the case of `COc1cc(C2OC(c3ccc(OC)c(OC)c3)C(C)C2C)ccc1O` (stereo not given), the Potency is reported as “inactive”.
With `C/C=C(\C)C(=O)OC1C(C)C2(O)C(C=C(CO)CC3(O)C(=O)C(C)=CC32)C2C(C)(C)C12OC(C)=O` (stereo not given) the Potency was “inactive”.
`C[C@H]1CC[C@@]2(OC1)O[C@H]1CC3C4CC[C@H]5C[C@@H](O)CC[C@]5(C)C4=CC(=O)[C@]3(C)[C@H]1[C@@H]2C` (stereo not given in full) was tested, and the Potency was “inactive”.
`COC(=O)c1ccnc(-c2cc(C(=O)Nc3ccc(C4(N)CC4)cc3)ccn2)c1` was tested, and the Potency was “inactive”.
For `CC(C)c1ccc(-c2cc(=O)c3ccccc3o2)cc1`, the Potency was “inactive”.
With `COc1cc(O)c2c(c1)/C=C/C[C@H](O)[C@H](O)C(=O)/C=C\C[C@H](C)OC2=O` the Potency was “inactive”.
For `CC(=O)OC1C(OC(=O)c2ccccc2)C2C(C)(C)CCC(OC(C)=O)C2(C)C23CCC(C)(C2)C(=O)CC13` (stereo not given), the Potency was “inactive”.
`COC(=O)CC[C@@H](C)C1CCC2C3CCC4C[C@H](OC(C)=O)CCC4(C)C3C[C@H](O)C21C` (stereo not given in full) was tested, and the Potency was “inactive”.
For `N#Cc1ccc(O[C@@H]2c3ccccc3C[C@H]2N2CCC[C@@H](N)C2)c(Cl)c1`, the Potency was “inactive”.
With `CC1=C(c2ccc(NC(=O)c3c(F)cccc3F)cc2)CN(c2nccs2)CC1` the Potency was “inactive”.
For `CC(C)C[C@@H](N)C(=O)N[C@H]1C(=O)N[C@@H](CC(N)=O)C(=O)N[C@H]2C(=O)N[C@H]3C(=O)N[C@H](C(=O)N[C@H](C(=O)O)c4cc(O)cc(O)c4-c4cc3ccc4O)[C@H](O)c3ccc(c(Cl)c3)Oc3cc2cc(c3O[C@@H]2O[C@H](CO)[C@@H](O)[C@H](O)[C@H]2O[C@H]2C[C@](C)(N)[C@H](O)[C@H](C)O2)Oc2ccc(cc2Cl)[C@H]1O`, the Potency was “inactive”.
`CC[N+]1(C/C2=C/CCCCCC2)CCC(NC(=O)C2c3cc(Cl)ccc3Oc3ccc(Cl)cc32)CC1` (stereo not given) was tested, and the Potency was “inactive”.
In the case of `Cn1ccc(NC(=O)c2cc(Oc3ccc(C(=O)N4CCC4)c(F)c3)c3c(c2)OC(C)(C)C3)n1`, the Potency is reported as “inactive”.
In the case of `Cc1c(NC(=O)c2cc3c(s2)CCCC3)cccc1-c1cn(C)c(=O)c(Nc2ccc(C3C(=O)N(C)CCN3C)cc2)n1` (stereo not given), the Potency is reported as “inactive”.
With `Cc1ccc(C(C)C)c(O[C@@H]2O[C@H](CO)[C@@H](O)[C@H](O)[C@H]2O)c1` the Potency was “inactive”.
In the case of `CC(C)(CNC(=O)c1cccc(-c2noc(C(F)(F)F)n2)c1)c1coc(-c2ccccc2)n1`, the Potency is reported as “inactive”.
`CC(C)S(=O)(=O)Nc1ccc(F)c(C(=O)c2c[nH]c3ncc(-c4cccnc4)cc23)c1F` was tested, and the Potency was “inactive”.
With `CC(=O)OCC(=O)[C@@]12O[C@@H]1C[C@H]1[C@@H]3CC=C4C[C@@H](O)CC[C@]4(C)[C@H]3CC[C@@]12C` the Potency was “inactive”.
`O=C1COC2(CCN(S(=O)(=O)c3ccc(-c4ccc5cccnc5c4)cc3)CC2)CN1C1CC1` was tested, and the Potency was “inactive”.
For `COc1cc2ncnc(Nc3ccc(F)c(Cl)c3)c2cc1O`, the Potency was “inactive”.
`COc1ccc(CN2CCN(CCCSc3cc(C(C)(C)C)c(O)c(C(C)(C)C)c3)CC2)c(OC)c1OC` was tested, and the Potency was “inactive”.
For `O=C(Nc1ncc([N+](=O)[O-])s1)c1ccccc1O`, the Potency was 22.4 µM (active).
In the case of `CC(C)c1cccc(C(C)C)c1NC(=O)Nc1ccc(Sc2ccc([N+](=O)[O-])cc2)cc1`, the Potency is reported as “inactive”.
`CCC/C=C/C(=O)O[C@H]1CC(C)(C)CC2[C@@]13[C@H](O)C[C@]1(C)[C@@]2(CCC2[C@@]4(C)CC[C@H](O[C@@H]5O[C@H](C(=O)O)[C@@H](O)[C@H](O[C@@H]6O[C@H](CO)[C@H](O)[C@H](O)[C@H]6O[C@@H]6O[C@@H](C)[C@H](O)[C@@H](O)[C@H]6O[C@@H]6OC[C@](O)(CO)[C@H]6O)[C@H]5O[C@@H]5O[C@H](CO)[C@H](O)[C@H](O)[C@H]5O)C(C)(C)C4CC[C@]21C)O[C@H]3O` (stereo not given in full) was tested, and the activity change, negative = inhibition was -24.8% [at 10.7 µM].
For `C[C@@H](NC(=O)[C@H](O)c1cc(F)cc(F)c1)C(=O)N[C@@H]1C(=O)N(C)c2ccccc2-c2ccccc21`, the Potency was “inactive”.
With `C=CC1(C)CC(O)C(C(=C)C(=O)OC)C(O)C1C(=C)CO` (stereo not given) the Potency was “inactive”.
`CCN(CC)C(=O)c1ccc(Nc2nc(OCC3CCCCC3)c3[nH]cnc3n2)cc1` was tested, and the Potency was “inactive”.
With `CNc1ccc([N+](=O)[O-])c(Nc2ccc3[nH]ncc3c2)n1` the Potency was “inactive”.
In the case of `C=C1C(=O)OC2/C=C(/C)C3=CC(=O)C(C)(CC(OC(=O)/C(C)=C/COC(C)=O)C12)O3` (stereo not given), the Potency is reported as “inactive”.
`C/C=C(\C)C(=O)OC1C[C@@]2(COC(C)=O)O[C@H]2/C=C\[C@@]2(C)O[C@@H]2[C@H]2OC(=O)C(COC(C)=O)=C12` (stereo not given in full) was tested, and the Potency was “inactive”.
With `C/C=C(/C)C(=O)O[C@@H]1C[C@@H](OC(=O)CC(C)C)C2(C)C3C(=O)C=C(C)C2C3C1(C)C` (stereo not given in full) the Potency was “inactive”.
In the case of `O=C(Nc1ccc(N2C(=O)[C@@H]3[C@H](C2=O)[C@@H]2C=C[C@H]3C2)c(Cl)c1)c1ccccn1`, the Potency is reported as “inactive”.
In the case of `CN(C)CC1CCn2c(c(C3=C(c4cn(C)c5ccccc45)C(=O)NC3=O)c3ccccc32)C1` (stereo not given), the Potency is reported as “inactive”.
